Experimental data as given in PubChem BioAssay (Tox21).
Inconclusive results are not listed. The source made the active and inactive calls. Unless noted, the call rests on the fitted dose curve; in most records, active means well fitted curve in the direction sought with a large enough effect in the repeat runs; inconclusive means weak or mixed curves; inactive means no such curve, though single readings can be large; an effect the other way counts as inactive or inconclusive.

Experiments:
[1] = qHTS assay to identify small molecule agonists of the TGF-beta/Smad signaling pathway (AID 1346859; active means well fitted activation curve with a large enough effect in the signal ratio in the repeat runs, not every such curve was filed as active; the % refers to the signal ratio; further: series mostly up to about 77 µM)
Procedure, shortened: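 Smad-responsive beta-lactamase reporter cells (HEK 293T) received compounds from DMSO stocks after overnight attachment, were incubated 5 hr, then treated 2 hr with FRET substrate before dual-emission fluorescence measurement (405 nm excitation).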

[2] = molecular target: Thyrotropin-releasing hormone receptor (Homo sapiens) (UniProt P34981); test: qHTS assay to identify small molecule antagonists of the thyrotropin-releasing hormone receptor (TRHR) signaling pathway (AID 1346877; active means well fitted inhibition curve with a large enough effect in the repeat runs, not every such curve was filed as active; further: series mostly up to about 51 µM)
Sequence of Thyrotropin-releasing hormone receptor (Homo sapiens) (P34981 whole entry, looked up): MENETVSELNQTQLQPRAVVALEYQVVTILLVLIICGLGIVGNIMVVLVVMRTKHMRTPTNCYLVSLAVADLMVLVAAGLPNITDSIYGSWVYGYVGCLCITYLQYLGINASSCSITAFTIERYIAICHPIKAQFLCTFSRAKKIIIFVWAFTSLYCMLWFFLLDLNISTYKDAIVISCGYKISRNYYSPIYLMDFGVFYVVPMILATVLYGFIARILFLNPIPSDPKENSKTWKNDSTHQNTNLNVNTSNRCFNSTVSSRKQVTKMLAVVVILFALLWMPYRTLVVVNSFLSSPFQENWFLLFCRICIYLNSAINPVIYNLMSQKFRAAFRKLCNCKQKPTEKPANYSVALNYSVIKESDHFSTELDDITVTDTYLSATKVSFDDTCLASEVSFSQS
Procedure, shortened: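 TRHR-expressing HEK293 cells loaded with calcium dye for 2 h at 37 C; compounds pre-incubated 5 min at room temperature before TRH challenge at 1 nM final. Intracellular calcium fluorescence read kinetically for 3 min; 15 concentrations in triplicate.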

[3] = molecular target: Thyrotropin-releasing hormone receptor (Homo sapiens) (UniProt P34981); test: qHTS assay to identify small molecule agonists of the thyrotropin-releasing hormone receptor (TRHR) signaling pathway (AID 1346891; calls by dose curve; further: series mostly up to about 58 µM)
Procedure, shortened: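 Agonist-mode calcium mobilisation screen: TRHR-transfected HEK293 cells cultured overnight (18 h), dye-loaded for 2 h at 37 °C, exposed to compounds, and monitored by fluorescence for 3 min.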

[4] = Human pregnane X receptor (PXR) small molecule agonists, qHTS cell viability counter screen (AID 1346977); further: nearly all actives have a fitted effect of over 50% in size
Procedure, shortened: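 Measures live-cell protease fluorescence (CellTiter-Fluor) in PXR-Luc HepG2 cells treated 24hr with compounds at 37C. Cells had 5hr to attach before pin transfer of DMSO solutions.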

[5] = Caspase-3/7 induction in HepG2 cells by small molecules, qHTS assay (AID 1346978); further: nearly all actives have a fitted effect of over 15% in size
Procedure, shortened: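 Wild-type HepG2 cells, 2,000/well, settled 5 hr at 37 C and 5% CO2, then compound-treated for 17 hr; caspase-3/7 activity read by luminescent Caspase-Glo 3/7 after 30 min at room temperature.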

[6] = Caspase-3/7 induction in CHO-K1 cells by small molecules, qHTS cell viability counter screen (AID 1346979); further: nearly all actives have a fitted effect of over 35% in size
Procedure, shortened: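 In the same wells as the caspase read, viability of compound-treated wild-type CHO-K1 cells was assessed using CellTiter-Fluor, added after 16hr at 37C and measured by fluorescence following 1hr further incubation.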

[7] = Caspase-3/7 induction in HepG2 cells by small molecules, qHTS cell viability counter screen (AID 1346981); further: series mostly up to about 92 µM; nearly all actives have a fitted effect of over 30% in size
Procedure, shortened: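 Wild-type HepG2 cells, 2,000/well, settled 5 hr at 37 C, 5% CO2 before compound addition. Viability read by CellTiter-Fluor fluorescence, reagent added after 16 hr compound exposure, then 1 hr at 37C, in the same wells as the caspase read.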

[8] = molecular target: Nuclear receptor subfamily 1 group I member 2 (Homo sapiens) (UniProt O75469); test: Human pregnane X receptor (PXR) small molecule agonists, qHTS assay (AID 1346982); further: nearly all actives have a fitted effect of over 35% in size
Sequence of Nuclear receptor subfamily 1 group I member 2 (Homo sapiens) (O75469 whole entry, looked up): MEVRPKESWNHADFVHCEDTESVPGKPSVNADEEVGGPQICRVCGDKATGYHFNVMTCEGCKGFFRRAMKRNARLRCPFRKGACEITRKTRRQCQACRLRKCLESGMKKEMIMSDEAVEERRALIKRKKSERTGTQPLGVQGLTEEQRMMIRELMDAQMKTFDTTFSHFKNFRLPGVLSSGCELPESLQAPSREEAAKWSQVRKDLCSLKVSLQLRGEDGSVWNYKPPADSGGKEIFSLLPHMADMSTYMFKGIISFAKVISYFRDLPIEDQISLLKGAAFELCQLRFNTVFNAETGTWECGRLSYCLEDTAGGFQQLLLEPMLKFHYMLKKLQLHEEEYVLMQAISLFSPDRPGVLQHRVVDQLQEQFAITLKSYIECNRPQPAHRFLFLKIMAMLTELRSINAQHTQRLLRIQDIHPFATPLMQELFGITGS
Procedure, shortened: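 PXR-Luc HepG2 reporter cells (CYP3A4-driven luciferase) in 5% charcoal-stripped FBS medium, plated 5 h before compound addition, then treated 24 h at 37C. Luciferase read by ONE-Glo luminescence after 30 min at room temperature.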

[9] = molecular target: Cytochrome P450 2C19 (Homo sapiens) (UniProt P33261); test: Cytochrome P450 Family 2 Subfamily C Member 19 (CYP2C19) small molecule antagonists: luciferase reporter qHTS assay (AID 1671197); further: series mostly up to about 120 µM; nearly all actives have a fitted effect of over 65% in size
Sequence of Cytochrome P450 2C19 (Homo sapiens) (P33261 whole entry, looked up): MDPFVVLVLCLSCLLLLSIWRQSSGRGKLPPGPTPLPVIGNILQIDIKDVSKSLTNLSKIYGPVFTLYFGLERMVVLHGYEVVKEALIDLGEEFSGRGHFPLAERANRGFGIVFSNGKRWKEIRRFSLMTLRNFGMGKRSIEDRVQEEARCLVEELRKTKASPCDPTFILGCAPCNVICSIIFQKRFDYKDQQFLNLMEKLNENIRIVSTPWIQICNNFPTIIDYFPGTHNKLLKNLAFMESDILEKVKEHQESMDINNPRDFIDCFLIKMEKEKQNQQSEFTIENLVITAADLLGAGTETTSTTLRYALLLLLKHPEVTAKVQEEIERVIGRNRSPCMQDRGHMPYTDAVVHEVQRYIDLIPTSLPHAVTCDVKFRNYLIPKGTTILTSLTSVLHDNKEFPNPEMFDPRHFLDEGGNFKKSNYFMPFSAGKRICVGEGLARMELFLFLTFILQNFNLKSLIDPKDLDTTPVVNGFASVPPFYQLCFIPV
Procedure, shortened: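 Inhibition of CYP2C19 was scored from loss of luminescence in a P450-Glo proluciferin substrate assay, NADPH-started and run 1 h at 37C, with ketoconazole as positive control.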

[10] = molecular target: Cytochrome P450 2C9 (Homo sapiens) (UniProt P11712); test: Cytochrome P450 Family 2 Subfamily C Member 9 (CYP2C9) small molecule antagonists: luciferase reporter qHTS assay (AID 1671198); further: series mostly up to about 120 µM; nearly all actives have a fitted effect of over 50% in size
Sequence of Cytochrome P450 2C9 (Homo sapiens) (P11712 whole entry, looked up): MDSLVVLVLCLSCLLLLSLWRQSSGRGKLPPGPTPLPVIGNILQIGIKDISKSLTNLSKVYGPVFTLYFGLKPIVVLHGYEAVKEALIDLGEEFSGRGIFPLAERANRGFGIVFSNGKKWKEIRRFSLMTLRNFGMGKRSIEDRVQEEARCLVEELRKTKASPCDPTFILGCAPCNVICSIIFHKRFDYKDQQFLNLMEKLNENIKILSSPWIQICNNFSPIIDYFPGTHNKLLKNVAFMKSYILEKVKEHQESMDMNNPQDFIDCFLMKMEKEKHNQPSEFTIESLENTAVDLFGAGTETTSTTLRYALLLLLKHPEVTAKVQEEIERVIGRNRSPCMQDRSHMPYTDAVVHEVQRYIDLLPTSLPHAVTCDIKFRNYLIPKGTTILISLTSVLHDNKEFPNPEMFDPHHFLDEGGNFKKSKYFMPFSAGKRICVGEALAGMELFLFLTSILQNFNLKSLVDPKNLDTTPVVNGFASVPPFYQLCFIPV
Procedure, shortened: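 P450-Glo proluciferin substrate with CYP2C9 enzyme; 10 min RT preincubation, then NADPH regeneration 1 h at 37C; luciferin detection reagent 20 min RT, luminescence in relative luminescence units.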

[11] = molecular target: Cytochrome P450 1A2 (Homo sapiens) (UniProt P05177); test: Cytochrome P450 Family 1 Subfamily A Member 2 (CYP1A2) small molecule antagonists: luciferase reporter qHTS assay (AID 1671199); further: series mostly up to about 120 µM; nearly all actives have a fitted effect of over 50% in size
Sequence of Cytochrome P450 1A2 (Homo sapiens) (P05177 whole entry, looked up): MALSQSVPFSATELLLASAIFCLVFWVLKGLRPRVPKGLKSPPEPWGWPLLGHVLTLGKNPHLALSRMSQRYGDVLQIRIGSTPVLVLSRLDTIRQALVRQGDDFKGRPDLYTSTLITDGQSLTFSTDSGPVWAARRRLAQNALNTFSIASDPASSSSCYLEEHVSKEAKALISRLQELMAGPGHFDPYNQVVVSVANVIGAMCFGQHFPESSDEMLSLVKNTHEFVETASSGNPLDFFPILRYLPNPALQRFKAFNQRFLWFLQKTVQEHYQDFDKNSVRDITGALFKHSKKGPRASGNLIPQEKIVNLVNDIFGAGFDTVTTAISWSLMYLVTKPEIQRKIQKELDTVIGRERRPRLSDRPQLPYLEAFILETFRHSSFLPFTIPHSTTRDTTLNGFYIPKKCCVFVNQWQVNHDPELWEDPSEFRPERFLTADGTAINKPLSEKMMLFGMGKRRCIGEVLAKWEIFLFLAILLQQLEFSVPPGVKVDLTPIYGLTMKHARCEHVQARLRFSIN
Procedure, shortened: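 P450-Glo CYP1A2 enzyme–proluciferin substrate mix with compound 10 min at room temperature, then NADPH regeneration 1 h at room temperature. Luciferin detection reagent added, luminescence read after 20 min; furafylline positive control.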

[12] = molecular target: Voltage-gated inwardly rectifying potassium channel KCNH2 (Homo sapiens) (UniProt Q12809); test: Human Ether-a-go-go-Related Gene (hERG) channel small molecule antagonists: fluorescence cell-based qHTS assay (AID 1671200);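 further: hERG-expressing U2OS cells given a thallium stimulus after FluxOR II dye loading; series mostly up to about 77 µM; nearly all actives have a fitted effect of over 50% in size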
Sequence of Voltage-gated inwardly rectifying potassium channel KCNH2 (Homo sapiens) (Q12809 whole entry, looked up): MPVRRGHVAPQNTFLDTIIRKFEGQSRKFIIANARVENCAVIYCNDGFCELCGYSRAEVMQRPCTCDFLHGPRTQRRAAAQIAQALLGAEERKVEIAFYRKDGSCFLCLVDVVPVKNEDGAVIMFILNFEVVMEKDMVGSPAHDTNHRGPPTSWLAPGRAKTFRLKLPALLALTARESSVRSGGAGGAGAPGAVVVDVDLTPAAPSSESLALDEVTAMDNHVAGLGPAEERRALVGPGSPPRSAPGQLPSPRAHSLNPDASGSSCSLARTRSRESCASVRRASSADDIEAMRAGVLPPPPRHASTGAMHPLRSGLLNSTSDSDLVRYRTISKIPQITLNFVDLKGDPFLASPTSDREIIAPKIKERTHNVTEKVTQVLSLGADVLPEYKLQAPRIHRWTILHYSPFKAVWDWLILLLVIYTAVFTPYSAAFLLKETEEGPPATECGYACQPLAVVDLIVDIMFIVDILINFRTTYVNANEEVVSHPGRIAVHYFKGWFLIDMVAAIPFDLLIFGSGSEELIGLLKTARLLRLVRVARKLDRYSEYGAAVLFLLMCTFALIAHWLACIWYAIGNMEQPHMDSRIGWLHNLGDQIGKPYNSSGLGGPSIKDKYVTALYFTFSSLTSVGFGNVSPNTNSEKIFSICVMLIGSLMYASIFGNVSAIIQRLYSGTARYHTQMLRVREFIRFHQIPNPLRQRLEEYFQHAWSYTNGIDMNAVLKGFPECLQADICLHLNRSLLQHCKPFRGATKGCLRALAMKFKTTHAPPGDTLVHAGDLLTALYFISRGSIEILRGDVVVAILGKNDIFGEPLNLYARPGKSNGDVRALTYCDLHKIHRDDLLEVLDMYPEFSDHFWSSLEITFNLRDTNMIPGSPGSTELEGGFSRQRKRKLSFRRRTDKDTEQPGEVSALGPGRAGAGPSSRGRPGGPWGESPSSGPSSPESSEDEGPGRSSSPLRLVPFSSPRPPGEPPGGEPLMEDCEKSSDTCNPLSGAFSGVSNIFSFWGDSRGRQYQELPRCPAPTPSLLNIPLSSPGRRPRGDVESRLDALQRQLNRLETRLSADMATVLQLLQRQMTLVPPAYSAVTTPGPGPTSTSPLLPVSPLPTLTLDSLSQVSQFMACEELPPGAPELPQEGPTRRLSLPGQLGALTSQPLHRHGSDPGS
Procedure, shortened: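 Quantitative HTS in hERG-U2OS cells: thallium entry through the channel reports activity, read as continuous 480/540 nm fluorescence over 2 min after stimulus addition.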

[13] = molecular target: Cytochrome P450 3A4 (Homo sapiens) (UniProt P08684); test: Cytochrome P450 Family 3 Subfamily A Member 4 (CYP3A4) small molecule antagonists: luciferase reporter qHTS assay (AID 1671201)
Sequence of Cytochrome P450 3A4 (Homo sapiens) (P08684 whole entry, looked up): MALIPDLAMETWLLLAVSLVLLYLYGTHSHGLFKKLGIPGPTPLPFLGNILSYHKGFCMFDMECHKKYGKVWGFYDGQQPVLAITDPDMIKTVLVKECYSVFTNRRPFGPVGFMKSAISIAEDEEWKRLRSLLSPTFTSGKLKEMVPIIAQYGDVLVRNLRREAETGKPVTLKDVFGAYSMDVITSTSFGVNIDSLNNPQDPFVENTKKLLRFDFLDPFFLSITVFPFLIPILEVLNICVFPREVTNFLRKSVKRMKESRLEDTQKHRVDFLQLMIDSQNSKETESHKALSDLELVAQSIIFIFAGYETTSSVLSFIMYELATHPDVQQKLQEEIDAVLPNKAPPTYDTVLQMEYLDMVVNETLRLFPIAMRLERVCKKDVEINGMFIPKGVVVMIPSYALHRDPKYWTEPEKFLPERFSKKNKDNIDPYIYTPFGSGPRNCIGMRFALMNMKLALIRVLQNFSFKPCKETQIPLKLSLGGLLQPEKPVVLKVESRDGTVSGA
Procedure, shortened: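 Inhibition of CYP3A4 is measured as loss of light: the enzyme converts a proluciferin substrate to luciferin, detected luminescently. Reaction ran 1 h at room temperature with NADPH regeneration after a 10 min compound preincubation.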

[14] = Caspase-3/7 induction in CHO-K1 cells by small molecules, qHTS assay (AID 1346980); further: nearly all actives have a fitted effect of over 15% in size
Procedure, shortened: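 Wild-type CHO-K1 cells exposed to compounds for 17hr at 37 C, 5% CO2. Caspase-3/7 activity then measured by Caspase-Glo 3/7 luminescence after 30min at room temperature.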

[15] = molecular target: Cytochrome P450 2D6 (Homo sapiens) (UniProt P10635); test: Cytochrome P450 Family 2 Subfamily D Member 6 (CYP2D6) small molecule antagonists: luciferase reporter qHTS assay (AID 1671196)
Sequence of Cytochrome P450 2D6 (Homo sapiens) (P10635 whole entry, looked up): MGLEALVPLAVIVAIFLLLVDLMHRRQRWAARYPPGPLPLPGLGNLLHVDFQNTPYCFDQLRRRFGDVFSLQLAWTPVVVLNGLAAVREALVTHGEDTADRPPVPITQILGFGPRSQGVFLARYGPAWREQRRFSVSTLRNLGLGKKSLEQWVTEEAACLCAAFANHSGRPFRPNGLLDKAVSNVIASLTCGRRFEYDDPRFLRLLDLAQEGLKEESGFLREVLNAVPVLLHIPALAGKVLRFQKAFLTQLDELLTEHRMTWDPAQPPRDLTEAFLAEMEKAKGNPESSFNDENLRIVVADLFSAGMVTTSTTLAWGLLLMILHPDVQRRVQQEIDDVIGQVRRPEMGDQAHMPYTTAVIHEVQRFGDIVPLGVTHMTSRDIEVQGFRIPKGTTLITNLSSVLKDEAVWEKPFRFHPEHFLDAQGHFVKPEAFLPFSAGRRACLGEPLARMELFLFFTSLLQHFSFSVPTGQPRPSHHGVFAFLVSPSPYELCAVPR
Procedure, shortened: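 Cell-free P450-Glo system: CYP2D6 with proluciferin substrate was pre-incubated with compound for 10 min, then reacted with NADPH regeneration for 1 h at room temperature. Luciferin product was detected after 20 min, and data were reported as relative luminescence units.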

[16] = molecular target: Nuclear receptor subfamily 1 group I member 2 (Rattus norvegicus) (UniProt Q9R1A7); test: Rat pregnane X receptor (rPXR) activation by small molecules, qHTS assay (AID 1346983); conditions: rPXR luciferase reporter cells, One-Glo luminescence, 24 h; stronger effect = higher value; further: nearly all actives have a fitted effect of over 20% in size
Sequence of Nuclear receptor subfamily 1 group I member 2 (Rattus norvegicus) (Q9R1A7 whole entry, looked up): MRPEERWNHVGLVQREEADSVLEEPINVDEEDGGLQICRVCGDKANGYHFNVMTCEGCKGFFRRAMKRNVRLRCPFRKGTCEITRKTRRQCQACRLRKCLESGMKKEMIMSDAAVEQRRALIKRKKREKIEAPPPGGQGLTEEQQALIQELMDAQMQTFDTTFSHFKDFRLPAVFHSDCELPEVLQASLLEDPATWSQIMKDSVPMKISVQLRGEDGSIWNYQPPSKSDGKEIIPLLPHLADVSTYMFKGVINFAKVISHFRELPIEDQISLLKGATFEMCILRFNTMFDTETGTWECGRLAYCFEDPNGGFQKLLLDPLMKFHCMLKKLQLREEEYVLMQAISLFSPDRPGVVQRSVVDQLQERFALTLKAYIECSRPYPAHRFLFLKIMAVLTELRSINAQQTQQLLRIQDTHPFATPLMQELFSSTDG
Procedure, shortened: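 Cell-based rPXR activation assay: rPXR cells, 2,000 per well, rested 5hr at 37 C, then exposed to compounds in DMSO for 24 hr at 37 C. Luciferase activity read by One-Glo luminescence after 30 min at room temperature.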

[17] = molecular target: Nuclear receptor subfamily 1 group I member 2 (Homo sapiens) (UniProt O75469); test: Human pregnane X receptor (PXR) activation by small molecules, qHTS assay (AID 1346985); further: nearly all actives have a fitted effect of over 40% in size
Procedure, shortened: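 DPX-2 cells (HepG2 co-transfected with a PXR response element and a CYP3A4-promoter luciferase construct) were seeded at 2,000 per well, rested 5 hr at 37C, then exposed to DMSO-dissolved compounds for 24 hr. Activation was read as luciferase luminescence.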
On the % scale 0 is the no-effect control and ±100 the full control effect.

C=Cc1ccc(C(C)(C)C)cc1
inactive: outcome [1] | outcome [2] | outcome [3] | outcome [4] | outcome [5] | Potency [6] | outcome [7] | Potency [8] | Potency [9] | Potency [10] | Potency [11] | Potency [12] | Potency [13]

CC(C)CO
inactive: outcome [1] | outcome [2] | outcome [3] | outcome [4] | Potency [6] | outcome [14] | outcome [7] | Potency [8] | Potency [10] | Potency [11]

O=C(O)CSCC(=O)NC1CCSC1=O (centres undefined)
inactive: outcome [1] | outcome [2] | outcome [3] | outcome [4] | Potency [6] | outcome [14] | outcome [7] | Potency [8] | Potency [15] | Potency [9] | Potency [10] | Potency [11] | Potency [12] | Potency [13]

N[C@@H](Cc1ccc(O)cc1)C(=O)O
inactive: activation [1] 4.2% [at 6.97 µM] | activity, negative = inhibition [2] -2.4% [at 4.65 µM] | activity change, negative = cytotoxicity [4] -1.74% [at 8.39 µM] | caspase activation [5] -1.72% [at 8.39 µM] | activity change, negative = cytotoxicity [6] 1.62% [at 8.39 µM] | caspase-3/7 activation [14] -1.08% [at 8.39 µM] | activity change, negative = cytotoxicity [7] -1.35% [at 8.39 µM] | activation [8] -5.23% [at 8.39 µM] | max activation [16] 3.66% | Potency [17]

CCO
inactive: outcome [1] | outcome [2] | outcome [3] | outcome [4] | Potency [6] | outcome [14] | outcome [7] | Potency [8] | Potency [9] | Potency [10] | Potency [12] | Potency [13]
